{"source": "PubChem BioAssay AID651692", "about": "(Broad Institute, 2012)", "note": "Measured potencies and affinities stand elsewhere. A number with no mark means an inactive call.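 Rule for the calls: active = fitted half-maximal concentration for loss of cell signal no higher than twice the top valid tested concentration; inconclusive = flat curve at 30 to 70% inhibition, or poor fit; inactive = flat within 30%, signal rise, or potency above limit.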", "data": [{"experiment": "cytotoxicity toward MDA-MB-231 breast cancer cells – cell-based, CellTiter-Glo luminescence, cherry-pick, cytotoxicity control for RAD54 inhibitor project, dose response (AID 651692);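 note: 0% = median of sample compound wells and -100% = staurosporine control wells; more negative values mean stronger loss of viable cell signal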", "details": "MDA-MB-231 viability, 24 h; series mostly up to 26 µM; activity change, negative = growth inhibition: at the top concentration", "units": {"activity change, negative = growth inhibition": "%"}, "values": [{"smiles": "CCCN(CCC)CCCNC(=O)c1cc2c(=O)n(C)c3ccccc3c2n1C", "activity change, negative = growth inhibition": -6.99}, {"smiles": "CCCN(CCC)c1nc(-c2ccccn2)nc2ccccc12", "activity change, negative = growth inhibition": -1.83}, {"smiles": "c1ccc(-c2cc(NCCN3CCCCC3)c3ccccc3n2)cc1", "activity change, negative = growth inhibition": -16.1}, {"smiles": "CCN(CC)CCNC(=S)Nc1ccc2nc(N3CCN(CC)CC3)cc(C)c2c1", "activity change, negative = growth inhibition": -7.23}, {"smiles": "COc1cccc(-c2nc(NCCN3CCOCC3)c3ccccc3n2)c1O", "activity change, negative = growth inhibition": 0.284}, {"smiles": "OCCCNc1c2ccccc2nc2ccccc12", "activity change, negative = growth inhibition": 1.17}, {"smiles": "Cn1c(NCCN2CCCC2)nc2cc(-c3ccccc3)sc2c1=O", "activity change, negative = growth inhibition": -6.96}, {"smiles": "CN1CCN(CC(=O)Nc2nc(-c3c[nH]c4ccccc34)cs2)CC1", "activity change, negative = growth inhibition": 0.076}, {"smiles": "CCN(CC)CCNC(=O)c1cc2c(=O)n(C)c3ccccc3c2s1", "activity change, negative = growth inhibition": -8.38}, {"smiles": "CCN1CCN(c2ccc(Nc3ccnc4ccccc34)cc2)CC1", "activity change, negative = growth inhibition": -8.61}, {"smiles": "CCN(CC)CCn1c2ccccc2c2nc3ccccc3nc21", "activity change, negative = growth inhibition": 1.86}, {"smiles": "CCN(CC)CCNc1nc(SC)nc2sc3c(c12)CCN(C)C3", "activity change, negative = growth inhibition": -3.77}, {"smiles": "Nc1cc2ccncc2c2ccccc12", "activity change, negative = growth inhibition": 0.699}, {"smiles": "Cc1cc(C)n(-c2nc(NCCN(C)C)c3c4c(sc3n2)COC(C)(C)C4)n1", "activity change, negative = growth inhibition": -9}, {"smiles": "CCOC(=O)c1cc(-c2ccncc2)nc2c1c(C)nn2-c1ccccn1", "activity change, negative = growth inhibition": -5.8}, {"smiles": "CCOC(=O)c1cnc2ccc(C)cc2c1NCCN1CCOCC1", "activity change, negative = growth inhibition": 6.54}, {"smiles": "O=C(CS(=O)(=O)c1ccccc1)Nc1ccc(Br)cn1", "activity change, negative = growth inhibition": 8.12}, {"smiles": "Cc1cccn2c(=O)c3cc(C(=O)NCCc4ccccc4)c(=N)n(CCCn4ccnc4)c3nc12", "activity change, negative = growth inhibition": -4.6}, {"smiles": "Cc1cccn2c(=O)c3cc(C(=O)NC4CCCC4)c(=N)n(CCCN4CCOCC4)c3nc12", "activity change, negative = growth inhibition": -2.59}, {"smiles": "CCN(CC)CCNc1ccc(CO)c2sc3ccccc3c(=O)c12", "activity change, negative = growth inhibition": -3.91}, {"smiles": "COc1ccc(CCn2c(=N)c(C(=O)NCCN3CCOCC3)cc3c(=O)n4cccc(C)c4nc32)cc1OC", "activity change, negative = growth inhibition": -11.8}]}]}
